In the library only some 19% were active in any assay of this set; here they are far more common.
HT1080 IDH1KD tx: qHTS for induction of synthetic lethality in tumor cells producing 2HG: qHTS for the HT-1080-IDH1KD cell line | Potency, µM (highest dose often 46.1 µM), actives largely listed as cytotoxic | HT-1080 IDH1 knockdown viability, ATP luminescence, 48 h | AID 686971, 2013 | hit rate 2% among 360,000
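Assay cells: HT-1080 with IDH1 knockdown, 750 per well, RPMI/5% FBS. Exposure: 48 h at 37 °C following 2 h pre-incubation. Read: CellTiter-Glo luminescence; fitted concentration-response, curve class assigned.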
HT1080NT lethal: qHTS for induction of synthetic lethality in tumor cells producing 2HG: qHTS for the HT-1080-NT fibrosarcoma cell line. AID 686970, 2013. HT-1080-NT fibrosarcoma viability, CellTiter-Glo ATP luminescence, 48 h. hit rate 1.6% among 360,000. Potency, µM (top dose mostly 46.1 µM), hits mostly cytotoxic;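 further: NT is the 2HG producing partner of a matched IDH1 knockdown line; nearly all actives have a fitted effect of over 55% in size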
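Viability by CellTiter-Glo luminescence after 48 h compound exposure at 37C of HT-1080-NT cells (750/well, RPMI, 5% FBS). % activity scaled between DMSO wells and medium-only wells, then curve-fitted and categorized by curve class.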
ELG1 DNA repair: qHTS screen for small molecules that inhibit ELG1-dependent DNA repair in human embryonic kidney (HEK293T) cells expressing luciferase-tagged ELG1; Potency, µM (titrated, usually from 46.1 µM), most hits filed as inhibitors; hit rate 2.3% among 330,000; HEK293T ELG1-luciferase reporter, luminescence, 16 h; DNA damage induced by 5-fluorouridine; further: nearly all actives have a fitted effect of over 55% in size
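Luminescence from the luciferase reporter, measured 30 min after ONE-Glo reagent at room temperature, was the read-out. Beforehand, 2,000 cells per well were exposed for 16 hr at 37 °C to 5-fluorouridine together with compound or vehicle.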
IL1B secr inh: qHTS for Inhibitors of Inflammasome Signaling: IL-1-beta AlphaLISA Primary Screen. hit rate 4.7% among 360,000. activity change, % at 57.5 µM. THP-1 LPS/ATP IL-1B secretion, AlphaLISA, 16 h; active compounds read low. AID 743279, 2014; in the data active means activity change below about -50%; inconclusive means mostly about -30% to -49%
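Secreted IL-1B measured by AlphaLISA bead assay after 16 h compound exposure of THP-1 cells; compounds (final up to 57.5 uM) added 1 h before LPS (250 ng/mL) and ATP (1.25 mM) stimulation; lower signal means less secretion.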
DT40 TDP1 no CPT: qHTS for Inhibitors of human tyrosyl-DNA phosphodiesterase 1 (TDP1): qHTS in cells in absence of CPT; AID 686978, 2013; hit rate 15% among 420,000; Potency, µM (highest dose often 46.2 µM), most hits filed as inhibitors; DT40 Tdp1-/- hTDP1 cells, no CPT, ATP luminescence, 48 h; further: nearly all actives have a fitted effect of over 55% in size
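Luminescent ATP content (CellTiter-Glo) served as the growth readout. Knockout chicken DT40 cells expressing human TDP1 were exposed to compounds without camptothecin for a minimum 48 hr at 37 °C.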
DT40 TDP1 CPT: qHTS for Inhibitors of human tyrosyl-DNA phosphodiesterase 1 (TDP1): qHTS in cells in presence of CPT. chicken DT40 Tdp1-/-;hTDP1 cells + 20 nM CPT, ATP luminescence, 48 h. Potency, µM (titrated, usually from 46.2 µM), actives largely listed as inhibitors. hit rate 12% among 420,000. AID 686979, 2013; further: nearly all actives have a fitted effect of over 55% in size
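Chicken DT40 Tdp1-/- cells complemented with human TDP1, 400 cells/well, exposed to compounds plus 20 nM camptothecin for at least 48 h at 37 C; viability read as ATP content by CellTiter-Glo luminescence.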
Hits are given with their value; 0 = inactive; ? = inconclusive; - = no result shown; ! = repeats disagree; [ ] = remark or other dose. Unless noted, the call rests on the fitted dose curve; in most records, active means well fitted curve in the direction sought with a large enough effect; inconclusive means small, poorly fitted or top-dose-only effect, or another doubt; inactive means no such curve, though single readings can be large; an effect the other way counts as inactive or inconclusive.

SMILES	HT1080 IDH1KD tx	HT1080NT lethal	ELG1 DNA repair	IL1B secr inh	DT40 TDP1 no CPT	DT40 TDP1 CPT
COc1cc(CN2CCN(c3ncccn3)CC2)cc(OC)c1	0	0	0	0	0	0
CN1CCN(c2ccccc2NC(=O)c2ccc(-c3ccc(Cl)cc3Cl)o2)CC1	0	0	21µM	0	23µM	21µM
CCN(CC)CCOC(=O)c1ccc(N)cc1	0	0	0	0	0	0
CCOc1ccc(CCNC(=O)c2ccc(CS(=O)Cc3ccc(Cl)cc3)o2)cc1OCC (stereo unspecified)	0	0	0	0	15µM	?
COc1ccccc1CN(C)CC(=O)Nc1cccc2ccccc12	0	0	0	-59.6	25.9µM	25.9µM
CCc1nn(CC(=O)NCCCOC)c(=O)c2cc3occc3n12	-	-	-	-	0	0
CCOc1ccc2nc3c(cc2c1)CN(CCCO)C(=NCCOC)S3	0	0	?	?	15µM	?
Fc1ccccc1N1CCN(C2CCCN(Cc3cccc(C(F)(F)F)c3)C2)CC1 (stereo unspecified)	0	0	0	0	16µM	?
Nc1nonc1-n1nnc(C(=O)N/N=C/c2c(Cl)cccc2Cl)c1CSC1=NCCS1	0	0	0	0	0	0
CCc1ccc(Nc2ncc3c(n2)CC(C)(C)CC3=O)cc1	0	0	?	-61	0	0
CCCCc1ccc2nc(NC(=O)OC)[nH]c2c1	-	-	-	-	0.057µM	0.0718µM
FC(F)(F)c1nc2ccccc2n2c(-c3ccc(Cl)cc3)nnc12	4.6µM	5.8µM	?	?	12µM	7.3µM
O=C(NCc1cccc(C(F)(F)F)c1)c1csc([C@@H]2O[C@H](CO)[C@H](O)[C@H](O)[C@H]2O)n1	?	0	-	0	0	0
COc1ccc(CN(C)C(=O)c2cc(S(=O)(=O)Nc3ccccc3F)ccc2C)c(OC)c1	0	0	0	0	0	0
C=C(CCC(=O)c1ccccc1)C(=O)c1ccccc1	?	26µM	0	-83	2.1µM	6.5µM
Cc1cc2oc(C(=O)Nc3ccc(S(=O)(=O)N4CCC(C)CC4)cc3)cc(=O)c2cc1C	-	-	-	-	0	0
COc1ccc(-c2noc(CN(C)C(=O)c3ccoc3C)n2)cc1	0	0	0	0	16µM	?
CN(C)/C=N/C(=S)Nc1ccc(Cl)c(Cl)c1	?	0	?	-91.2	?	?
Cc1ccc(Nc2nc(-c3sc(NC(=O)c4ccco4)nc3C)cs2)cc1	0	0	10.3µM	0	13µM	?
COc1cccc(N2CC(O)Cn3c2nc2c3c(=O)n(CCCc3ccccc3)c(=O)n2C)c1 (stereo unspecified)	0	0	23.1µM	0	16.4µM	11.6µM
CCCN(C(=O)c1nc2nc(C)cc(C)n2n1)c1c(N)n(Cc2ccccc2)c(=O)[nH]c1=O	0	0	0	0	0	0
Cc1ccc(N=C2NC(=O)/C(=C\c3ccsc3)S2)c(C)c1	0	0	0	0	?	16µM
CCN(CC(=O)Nc1ccc(NC(C)=O)cc1)C(=O)CSCc1c(C)noc1C	0	0	0	0	0	0
C=CCn1c(C)c(C(C)=O)c(N2CCN(C(c3ccccc3)c3ccccc3)CC2)nc1=S	0	0	?	0	23µM	?
CCCCN1C(=O)C(O)(CC(=O)c2ccc(CC)cc2)c2cc(Br)ccc21 (stereo unspecified)	-	-	-	-	18.4µM	?
SMILES	HT1080 IDH1KD tx	HT1080NT lethal	ELG1 DNA repair	IL1B secr inh	DT40 TDP1 no CPT	DT40 TDP1 CPT
COc1ccc(C2CC(=O)C(C=NCCO)=C(O)C2)cc1 (stereo unspecified)	0	0	0	0	0	0
CCCCCc1cc(=O)oc2c(C(CCN3CCCC(C)C3)c3ccc(N(C)C)cc3)c(OC)cc(OC)c12 (stereo unspecified)	0	?	?	0	23.1µM	?
CCOc1ccc(C(=O)n2cc(C(=O)OC)c3ccccc32)cc1	?	0	?	0	13µM	?
Cc1nc(N2CCC(C)CC2)c2c(C)c(C(=O)Nc3ccc(C(F)(F)F)cc3)sc2n1	?	?	0	-84.2	?	?
CCOC(=O)CSC1=Nc2ccccc2C2=NC(CC(=O)NCc3ccc(OC)cc3)C(=O)N12 (stereo unspecified)	0	0	0	0	0	0
O=C(Nc1ccc(F)c(Cl)c1)N1CCC(CN2CCOCC2)CC1	-	-	-	-	0	0
COc1cccc(NC(=O)N(C)C[C@H]2Oc3cc(Br)ccc3S(=O)(=O)N([C@H](C)CO)C[C@H]2C)c1	0	0	-	0	?	?
CCc1ccc(-c2[nH]nc3nc(-c4cc(OC)ccc4OC)cc(C(=O)O)c23)cc1	-	-	-	-	0	0
COc1cc(C(=O)N2CCCC(c3cc(C(=O)NCc4ccc(F)cc4)no3)C2)cc(OC)c1C (stereo unspecified)	?	0	-	0	?	23µM
O=C(CCc1nnc(-c2ccc3c(c2)OCO3)o1)NCCc1ccccc1F	?	0	0	0	?	16µM

Source: PubChem BioAssay
